# Shown are actives, neighbours in structure and some others; about 19% of the full set was active somewhere.
# TDP1 block: inhibitors of human tyrosyl-DNA phosphodiesterase TDP1; Q9NUW8; recombinant TDP1, AlphaScreen DNA substrate cleavage; Potency, µM (highest dose often 130 µM), most hits filed as inhibitors; actives 0.28% (n = 350,000); also: nearly all actives have a fitted effect of over 40% in size
# Target sequence (Q9NUW8 whole entry, looked up): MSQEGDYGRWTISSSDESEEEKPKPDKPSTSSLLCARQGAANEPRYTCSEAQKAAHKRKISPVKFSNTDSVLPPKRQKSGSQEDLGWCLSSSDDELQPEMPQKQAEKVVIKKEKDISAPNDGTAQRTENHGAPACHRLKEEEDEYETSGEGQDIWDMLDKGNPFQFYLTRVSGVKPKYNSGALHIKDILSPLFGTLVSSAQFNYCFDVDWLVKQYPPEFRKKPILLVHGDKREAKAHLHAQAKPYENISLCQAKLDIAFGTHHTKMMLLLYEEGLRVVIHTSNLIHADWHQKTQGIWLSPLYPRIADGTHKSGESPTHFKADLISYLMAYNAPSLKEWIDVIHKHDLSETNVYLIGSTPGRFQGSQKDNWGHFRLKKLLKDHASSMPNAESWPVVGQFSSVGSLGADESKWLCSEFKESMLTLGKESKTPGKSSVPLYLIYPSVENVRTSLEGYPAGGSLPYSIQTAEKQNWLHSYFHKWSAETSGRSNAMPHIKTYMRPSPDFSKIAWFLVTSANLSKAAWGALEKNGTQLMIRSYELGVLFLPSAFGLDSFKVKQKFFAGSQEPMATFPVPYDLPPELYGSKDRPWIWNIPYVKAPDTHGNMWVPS
#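 E. coli-derived human Tdp1, 1 nM final. Cpd preinc 15 min RT; substrate 15 nM final, 5 min RT; AS bead mix 10 ug/ml final, 10 min RT. Signal loss = tyrosine-FITC cleavage. No-enzyme wells = max signal.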
# IL-1B inflam inh: inhibitors of inflammasome signaling (IL-1 beta secretion); THP-1 LPS/ATP IL-1B secretion, AlphaLISA, 16 h; active compounds read low; activity change, % at 57.5 µM; actives 4.7% (n = 360,000); in the data active = activity change below about -50%; inconclusive = mostly about -30% to -49%
#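 THP-1 cells pretreated 1 hr with compounds (up to 57.5 uM final), then stimulated with LPS (250 ng/mL final) plus ATP (1.25 mM final); secreted IL-1B measured by AlphaLISA after 16 hr, decreased signal indicating inhibition.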
# ELG1 repair inh: ELG1-dependent DNA repair inhibition; HEK293T ELG1-luciferase reporter, luminescence, 16 h; DNA damage induced by 5-fluorouridine; Potency, µM (titrated, usually from 46.1 µM), most hits filed as inhibitors; actives 2.3% (n = 330,000); AID 504467; also: nearly all actives have a fitted effect of over 55% in size
#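 Cells (2,000 per well) received 5-fluorouridine plus test compound or DMSO and were incubated 16 hr at 37 °C, 5% CO2. Luciferase activity was read by luminescence 30 min after ONE-Glo addition; signal suppression marked inhibition of damage-induced ELG1 function.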
# Giardia killer: kills Giardia lamblia. Giardia lamblia trophozoite viability. activity change, % at 7.66 µM, hits read low. actives 0.15% (n = 340,000). AID 540267; in the data active = activity change below about -80%; inconclusive = between about -30% and that limit;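 also: parasites exposed to compound for two days anaerobically before the ATP read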
#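 Compounds were tested on trophozoites seeded at 100 cells/well and held 48 hrs at 37 deg C anaerobically. An ATP-based luminescent kit measured the remaining live cells.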
# TDP1 cell noCPT: qHTS for Inhibitors of human tyrosyl-DNA phosphodiesterase 1 (TDP1): qHTS in cells in absence of CPT; DT40 Tdp1-/- hTDP1 cells, no CPT, ATP luminescence, 48 h; Potency, µM (top dose mostly 46.2 µM), usual class: inhibitors; actives 15% (n = 420,000); also: nearly all actives have a fitted effect of over 55% in size
#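 Chicken DT40 Tdp1-/- cells complemented with human TDP1, screened without camptothecin (DMSO vehicle only), 400 cells/well. Compounds pin-transferred, cells incubated at 37 °C for at least 48 hr. Growth read as ATP-dependent luminescence (CellTiter-Glo, 30 min at RT).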
# DT40 TDP1 CPT: growth inhibition of DT40 Tdp1-/-;hTDP1 cells with camptothecin (screen for TDP1 inhibitors) | Potency, µM (highest dose often 46.2 µM), actives largely listed as inhibitors | chicken DT40 Tdp1-/-;hTDP1 cells + 20 nM CPT, ATP luminescence, 48 h | actives 12% (n = 420,000); also: nearly all actives have a fitted effect of over 55% in size
#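 Cell growth measured by CellTiter-Glo luminescence after a minimum 48 h, 37 C compound exposure with 20 nM CPT in Tdp1-knockout DT40 cells stably expressing hTDP1, seeded 400/well; qHTS titration format.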
# Hits are given with their value; i = inactive; ? = inconclusive; nt = no result given; [ ] = another dose, or the depositor's remark. Unless noted, calls follow the shape of the dose curve; as a rule, active = well fitted curve in the direction sought with a large enough effect; inconclusive = small, poorly fitted or top-dose-only effect, or another doubt; inactive = no such curve, though single readings can be large; an effect the other way counts as inactive or inconclusive.
SMILES,TDP1 block,IL-1B inflam inh,ELG1 repair inh,Giardia killer,TDP1 cell noCPT,DT40 TDP1 CPT
COc1ccc(CC(=O)N/N=C(\C)c2cccs2)cc1,i,i,i,i,i,i
CCCc1nc2c(C)cc(Br)cn2c1Cc1cccc(F)c1,nt,i,nt,nt,?,?
COc1ccc(CNC(=O)C2CCN(C(=O)c3sccc3-n3cccc3)CC2)cc1,i,?,i,i,i,i
O=C(Cn1ccn(-c2ccc(F)c(F)c2)c(=O)c1=O)Nc1ccccc1F,i,nt,nt,nt,i,i
COc1ccccc1N(CC(=O)NCCSCc1ccccc1)S(=O)(=O)c1ccc(C)cc1,nt,i,?,i,11.6µM,9.2µM
CCn1c2c(c(=O)n3ncc(C(=O)Nc4ccc(F)cc4Cl)c13)CN(Cc1ccc(OC)cc1)CC2,i,nt,nt,nt,23µM,?
CN1CCCN(C(c2ccccc2)c2ccc(Cl)cc2)CC1 (stereo not given),i,i,i,i,6µM,?
CC1(C(=O)Nc2ccc3c(c2)OCO3)Cc2c(-c3ccc4c(c3)OCO4)ccnc2O1 (stereo not given),nt,i,nt,nt,2.31µM,1.84µM
COc1ccc(CNc2ncc(-c3cccc([N+](=O)[O-])c3)n2C)c(OC)c1OC,nt,i,i,i,?,?
COc1ccc(/C=N/NC(=O)c2[nH]c(C)c(C(=O)N/N=C/c3ccc(OC)cc3)c2C)cc1,i,i,21µM,i,?,?
Cc1cc(NC(=O)CSc2nc3c(C)c(C)ccc3cc2C)no1,i,i,i,i,i,i
COc1ccc(NC(=O)CN(C)C(=O)c2cccc(-n3cccc3)c2)cc1,2.5µM,i,i,i,i,i
Cc1ccc2nc(SCc3nnc(-c4cccs4)o3)[nH]c2c1,i,i,i,i,11.6µM,?
CSC1=C(C#N)C(c2ccccc2Cl)C2=C(CCCC2=O)N1 (stereo not given),i,nt,i,nt,nt,nt
C/C=C\C1=C(CO)C(=O)C2O[C@]2(CC=C(C)C)C1=O (stereo not given in full),i[21 µM],nt,nt,nt,nt,nt
CCOC(=O)c1c(C)c(C(=O)N2CCN(c3ccccc3)CC2)c(C)n1C,i,-69.3,i,i,i,i
CC1CC(O)CC(C)(C)C1 (stereo not given),nt,nt,nt,nt,i,i
Cc1nnc(NC(=O)CSc2nc(CC(C)C)nc3c2c(=O)n(C)c(=O)n3C)s1,i,i,i,i,10.3µM,16.4µM
CN(C)C(=O)c1cc(C(=O)c2ccc(F)cc2F)c[nH]1,nt,i,?,i,i,i
CCOC(=O)C1=CCN(S(=O)(=O)c2ccc(Cl)cc2)C1c1cccc(C)c1 (stereo not given),nt,i,nt,nt,?,?
CCOc1ccccc1C(=O)NCC(=O)OCC(=O)c1c(N)n(C)c(=O)n(C)c1=O,i,i,i,i,i,i
COc1ccc(Oc2cc(C(F)(F)F)nc(N(C)C)n2)cc1,i,?,i,i,i,i
C=C1CCN(C(Cc2ccccc2)C(=O)Nc2ccc(OC)cc2)S(=O)(=O)c2ccccc21 (stereo not given),i,nt,nt,i,nt,nt
COc1ccc(-c2nc3ccc(NC(=O)COC(C)=O)cc3c(=O)n2Cc2ccccc2)cc1COc1ccc(NC(C)=O)cc1,?,nt,nt,i,11µM,?
Cc1nn2c(=O)cc(COC(=O)c3ccc(NC(=O)c4ccc(C(C)(C)C)cc4)cc3)nc2s1,i,nt,nt,nt,16µM,?
SMILES,TDP1 block,IL-1B inflam inh,ELG1 repair inh,Giardia killer,TDP1 cell noCPT,DT40 TDP1 CPT
Cc1ccc(C)c(CN2C[C@H](Sc3nc4ccccc4[nH]3)C[C@H]2C(=O)N2CCCN(C)CC2)c1,nt,nt,nt,nt,i,i[9.04 µM]
O=C(OCC#CCSc1nnc(-c2cccc3ccccc23)o1)c1cc2ccccc2s1,i,nt,nt,nt,nt,nt
CC(C)Oc1ccccc1OC1(C)CCN(Cc2ccc(OC(F)(F)F)cc2)C1 (stereo not given),nt,i,nt,nt,?,?
CCOc1ccc(-c2cc(NC(=O)c3ccc(C)cc3)c(C(=O)OC)s2)cc1,i,nt,nt,nt,i,i
N#Cc1ccc(NC(=O)COc2ccc(-n3cnnn3)cc2)cc1,?,i,i,i,i,i
Cc1ccc(-c2nnc(SCC(=O)NC3CCCC3)nc2-c2ccc(C)cc2)cc1,i,nt,nt,nt,13µM,18µM
COc1cc(C2c3c(oc4ccc(F)cc4c3=O)C(=O)N2Cc2ccc3c(c2)OCO3)ccc1O (stereo not given),i,nt,nt,nt,i,i
COc1cc(OC)nc(C(NC(=O)C2CCN(Cc3ccc(N(C)C)cc3)CC2)c2ccc(F)cc2)n1 (stereo not given),nt,i,nt,nt,?,?
O=C(c1ccc2c(c1)C(=O)N(CCCO)C2=O)c1ccc2c(c1)C(=O)N(CCCO)C2=O,i,i,i,i,i,i
CCOC(=O)Cn1cc(/C=N/NC(=O)CC#N)c2ccccc21,i,-54.7,i,i,i,i
COc1ccccc1NC(=O)c1sc2nc(C)c(C(=O)Nc3ccc(C)cc3C)c(-c3cccs3)c2c1N,i,nt,nt,nt,i,i
Cc1ncc(CO)c(C=O)c1O,i,nt,nt,nt,i,i
O=C(C1CCN(c2ncnc3c2nc2n3CCCCC2)CC1)N1CCN(c2ccccc2)CC1,i,nt,nt,nt,20.6µM,?
CCCCSc1nnc([C@H](C)NC(=O)OC(C)(C)C)o1,i,i,i,i,i,i
Cn1cnc2ccc([N+](=O)[O-])cc2c1=O,i,i,i,i,i,i
Cc1ccc2nc(-c3ccccc3)c(Cc3ccccc3C(F)(F)F)n2c1,nt,i,nt,nt,?,16µM
CC(C)c1c(C(=O)N(C)Cc2cccc3ncccc23)cnn1-c1nccc(-c2ccco2)n1,nt,nt,nt,nt,15µM,i[9.04 µM]
COC(=O)c1ccc(COC(=O)c2ccc(CS(=O)(=O)c3ccc(C)cc3)cc2)cc1,i,i,i,i,i,i
CCOc1ccccc1NC(=O)CSc1ccc2nc(-c3ccccc3)cn2n1,i,nt,nt,nt,21µM,?
CN(C)C(=O)c1cc(C(=O)c2ccc(F)cc2C(F)(F)F)c[nH]1,nt,i,8.2µM,i,?,i
COc1cc2cc(CN(C(=O)Nc3ccccc3)C3CCCC3)c(=O)[nH]c2cc1OC,i,?,?,i,i,i
COc1ccc(C(O)c2ncc(-c3cccc(C(F)(F)F)c3)[nH]2)cc1 (stereo not given),nt,i,nt,nt,?,?
O=Nc1c(O)n(Cc2cccc(C(F)(F)F)c2)c2ccccc12,i,-246,i,i,i,i
CCc1ccc(NC(=O)Cn2c(=O)c3cccn3c3ccccc32)cc1,i,i,i,i,4.1µM,16µM
CCOC1(OCC)C(c2ccc(Cl)cc2)C(C#N)(C#N)C1(OCC)OCC (stereo not given),i,-57,i,i,18µM,?
COc1ccccc1CNC(=O)c1oc2ccc(S(=O)(=O)N3CCCCC3)cc2c1C,i,nt,nt,nt,7.31µM,6.51µM
